# FXIIa mix inh: factor XIIa (human) inhibition, mixture screen | P00748 | purified FXIIa, fluorogenic substrate, pooled mixtures | inhibition, % at 5 µM | 62,000 compounds, 0.2% hits;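 note: 0% = enzyme without compound and 100% = no enzyme blank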
# WNV NS2B-NS3 inh: inhibitors of West Nile virus NS2B-NS3 protease | P06935 | WNV NS2B-NS3 protease, fluorogenic substrate Ex360/Em465; active compounds read low | z-score (concentration not given with the values) | 65,000 compounds, 0.18% hits; in the data active = z-score below about -3
# FXIa inh mix: blocks human factor XIa in pooled compound mixtures. P03951. purified FXIa, fluorogenic substrate. inhibition, % at 5 µM. 62,000 compounds, 0.19% hits;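 note: each value is inhibition by a whole ten-compound pool holding the compound; 0% = enzyme with no mixture and 100% = wells lacking enzyme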
# Target sequence (P03951 19-387 limits assumed): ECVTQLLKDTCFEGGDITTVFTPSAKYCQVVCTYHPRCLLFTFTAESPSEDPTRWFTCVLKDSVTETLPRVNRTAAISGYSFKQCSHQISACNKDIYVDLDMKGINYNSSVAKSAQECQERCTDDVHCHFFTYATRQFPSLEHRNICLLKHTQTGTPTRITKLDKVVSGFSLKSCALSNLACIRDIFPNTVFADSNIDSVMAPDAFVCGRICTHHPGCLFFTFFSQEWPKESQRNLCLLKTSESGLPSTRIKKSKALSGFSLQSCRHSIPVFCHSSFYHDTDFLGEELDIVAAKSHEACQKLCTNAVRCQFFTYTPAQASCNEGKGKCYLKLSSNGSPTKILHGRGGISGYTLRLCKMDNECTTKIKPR
# Target sequence (P03951 388-625 limits assumed): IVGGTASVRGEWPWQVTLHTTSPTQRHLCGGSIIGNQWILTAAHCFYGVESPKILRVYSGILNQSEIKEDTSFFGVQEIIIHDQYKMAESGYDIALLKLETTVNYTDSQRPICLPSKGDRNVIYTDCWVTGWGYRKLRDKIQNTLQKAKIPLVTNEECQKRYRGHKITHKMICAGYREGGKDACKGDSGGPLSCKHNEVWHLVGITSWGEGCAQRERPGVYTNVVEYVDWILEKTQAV
# Htt clearance: compounds clearing mutant huntingtin protein. inhibition, % at 1.5 µM. HeLa Exon1htt(103Q)mCFP, aggregate imaging; zero = plate's median compound well. 47,000 compounds, 0.42% hits;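 active = inhibition of aggregate fluorescence above about 70%, also judged a hit by eye on the cell image, limit read from the data, passing the limit was not always enough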;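 note: cells exposed to compound for three days before fixation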
# Cathepsin G inh: blocks human cathepsin G enzyme activity | P08311 | purified enzyme, AMC-tetrapeptide fluorescence, pooled mixtures | inhibition, % at 5 µM (by protocol) | 62,000 compounds, 0.2% hits | AID 581;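 active = inhibition above 20% in each of the two mixture wells holding the compound; inactive = inhibition of 20% or less in either well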;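 note: 0% = enzyme control without mixture and 100% = blank lacking enzyme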
# C1s inh: blocks human complement C1s protease activity; P09871; purified C1s, fluorogenic AMC substrate, pooled mixtures; mean inhibition % of two 10-compound mixtures (active compounds read high), % at 5 µM (by protocol); 62,000 compounds, 0.16% hits; AID 538;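 active = inhibition above 20% in each of the two 10-compound mixture wells holding the compound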;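 note: 0% = enzyme wells lacking compound mixture and 100% = no-enzyme blank wells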
# Starred values were filed as active, the others as inactive; . = not tested or not shown. In the library only some 0.75% were active in any assay of this set; here they are far more common. Cut-off read from the data, not from the text of the source, unless noted: active = inhibition above about 20% (passing the limit was not always enough); inactive = the rest.
SMILES,FXIIa mix inh,WNV NS2B-NS3 inh,FXIa inh mix,Htt clearance,Cathepsin G inh,C1s inh
Cc1csc2nc(CNC(=O)C3CC=CCC3C(=O)O)cn12 (configuration not stated),4.9,-4.32*,2.9,-49.6,12.7,6.8
Cc1c(C(=O)NCC(C)C)sc2nc(-c3ccc(F)cc3)cn12,8.4,-0.53,2.9,.,2.7,-27.1
COCCCn1c(SCC(=O)Nc2nnc(C)s2)nnc1-c1ccoc1C,-14.5,-1.23,-0.2,77.6*,-1.0,0.1
O=C(O)COCc1nc2ccccc2[nH]1,-10.8,0.4,9.6,.,13.9,21.9*
Cc1ccc(SCc2[nH]nc3c2C(c2ccco2)C(C#N)=C(N)O3)cc1 (configuration not stated),-16.9,0.00111,-4.8,-30.2,-16.0,-27.2
CCN1CCN(C(=O)C2c3cc(OC)c(OC)cc3C(=O)N3CCc4ccccc4C23)CC1 (configuration not stated),-17.8,-3.25*,3.0,5.7,11.3,26.9
O=C(N/C(=C/c1ccc(Br)cc1)c1nc2ccccc2[nH]1)c1ccco1,.,.,.,80.0*,.,.
O=C(CCn1[nH]c(=O)c2ccccc2c1=O)OC1CCCCC1,3.7,0.59,20.5*,29.8,9.7,15.0
COC(=O)C(NC(=O)c1ccco1)(Nc1nc(C)cs1)C(F)(F)F (configuration not stated),.,-0.06,.,.,.,.
Cc1cnc(C(=O)Nc2ccccc2-c2ccc(C)o2)cn1,4.9,0.35,-1.6,.,28.2*,-16.5
COc1ccc(CN2CCN(C)CC2)cc1OCc1ccccc1,9.5,-0.46,5.2,74.1*,9.3,13.9
CCCc1cc(NCCN2CCOCC2)n2c(nc3ccccc32)c1C#N,.,0.48,.,.,.,.
COc1cc(C(=O)N2CCC(n3cnc4cc(F)ccc43)CC2)cc(OC)c1OC,-17.7,0.4,10.5,33.2,6.3,4.8
CC(=O)Oc1oc(-c2ccccc2)nc1/C=N/c1ccccn1,.,-0.11,.,.,.,.
Cc1ccc(NC(=O)C2C3CC4OC(=O)C2C4C3)cc1Cl (configuration not stated),2.9,-6.43*,1.6,.,1.9,-2.5
COc1ccc(C(=O)Nc2cc(-c3nn4c(C)nnc4s3)ccc2C)cc1,3.3,-0.85,9.9,.,1.7,2.7
CN(C)S(=O)(=O)Nc1ccc2c(c1)OCO2,1.0,-0.02,24.2*,.,-0.3,-5.0
CC(C)NC(=O)CN(CCc1ccccc1)S(C)(=O)=O,22.1*,0.53,10.1,-13.4,14.1,8.3
CSc1nnc(-c2sc3cc(Cl)ccc3c2Cl)n1C,0.0,0.93,10.5,42.6,0.7,-38.6
O=C(NCc1nc2ccccc2[nH]1)c1ccco1,4.4,0.45,-35.8,.,-14.4,-7.5
CCOC(=O)N1CC=C2C(C#N)=C(N)C(C#N)(C#N)[C@H](c3ccccc3OCC)[C@H]2C1,3.7,-0.45,5.8,32.8,10.2,64.0*
Cc1ccc(SCc2[nH]nc3c2C(c2ccc(C)o2)C(C#N)=C(N)O3)cc1 (configuration not stated),5.6,0.58,85.9*,.,47.7,-16.7
CCOC(=O)Cc1cc(=O)[nH]c(Nc2nc3ccccc3o2)n1,8.1,1.75,-8.1,11.5,-10.4,-110.3
CC(=O)Nc1cccc(NC(=O)Nc2ccc(C(C)=O)cc2)c1,24.0,-0.29,25.3*,.,25.3,-5.5
N#Cc1nc(N2CCCC2)nc(N2CCCC2)n1,8.9,0.37,5.3,72.7*,7.5,-5.5
SMILES,FXIIa mix inh,WNV NS2B-NS3 inh,FXIa inh mix,Htt clearance,Cathepsin G inh,C1s inh
CCCCN(CC)CCNC(=O)C1c2cc(OC)c(OC)cc2C(=O)N2CCc3ccccc3C12 (configuration not stated),4.1,-1.52,-9.8,.,0.6,-16.0
CC(Cc1c[nH]c2ccccc12)NC(=O)C1CCCNC1=O (configuration not stated),-11.1,-0.44,7.1,87.0*,-21.6,-188.4
CCn1c(SC)nnc1-c1sc2cc(Cl)ccc2c1Cl,42.5*,0.56,18.1,-108.2,9.6,14.8
COC(=O)Cc1cc(=O)[nH]c(Nc2nc3ccccc3o2)n1,-18.6,1.93,5.3,75.1*,12.9,13.8
CCNC(=O)CN(CCc1ccccc1)S(C)(=O)=O,7.3,0.65,4.8,16.7,8.1,-17.4
CCC(=O)N1CCN(CCN=Cc2c(O)n(C3CCCCC3)c(=O)n(C3CCCCC3)c2=O)CC1,-0.1,-0.42,8.1,.,0.2,9.9
CCN(CC)c1ccc(NC(=O)Nc2cccc(C(C)=O)c2)cc1,-0.2,-1.54,5.0,-10.8,1.5,7.8
Cn1c(=O)oc2cc(S(=O)(=O)Nc3ccc4c(c3)OCO4)ccc21,45.1*,-0.13,6.8,.,6.4,14.8
CCCn1c(=O)n(C)c(=O)c2c3oc(=O)c(NC(=O)c4ccc(F)cc4)cc3[nH]c21,6.2,-0.78,2.6,.,11.3,14.0
CCOC(=O)CSC1=C(C#N)C(C)C2=C(CCCC2=O)N1 (configuration not stated),-16.2,0.57,1.5,.,-3.3,-12.8
CCOC(=O)C1CCN(C(=O)CSc2ccccc2)CC1,5.6,1.34,6.0,15.6,13.5,64.8*
CCN(CC)Cc1c(O)ccc2c([N+](=O)[O-])c(C)n(-c3ccc(OC)cc3)c12,.,.,.,70.6*,.,.
COc1ccc(N2C(=O)C3CCCN3C2c2cccc(C)c2)cc1Cl (configuration not stated),22.6*,-0.33,3.3,-28.1,2.9,-27.0
O=C(CCC(=O)c1ccc[nH]1)c1ccc(Cl)cc1,1.4,-0.78,6.8,75.2*,1.4,0.8
Cc1ccc(Cn2ncc3c(N4CCN(c5ccccc5C)CC4)ncnc32)cc1,4.2,-1.76,13.0,-75.7,19.6,22.1*
COc1ccccc1N=Cc1nc(-c2ccccc2)oc1OC(C)=O,5.6,-0.07,50.1*,34.7,26.4*,8.5
CCOC(=O)CCc1nc2ccccc2[nH]1,-0.2,0.9,-2.2,-16.4,-10.2,-18.1
CC(=O)NCc1cn2c(C)csc2n1,5.1,-0.72,7.3,.,1.6,1.5
Cc1ccc(-c2nn3c(C)nnc3s2)cc1NC(=O)c1ccc(OC(C)C)cc1,1.9,-0.49,22.2*,.,6.5,-11.2
CCN(CC)Cc1c(O)ccc2occ(C(=O)c3ccc(OC)cc3)c12,.,.,.,52.7,.,.
Cc1nn(-c2ccccc2)c2sc(C(=O)C(C#N)c3ccccn3)cc12 (configuration not stated),-21.7,1.27,1.9,.,-7.3,-32.8
CCCS(=O)(=O)N1CCN(Cc2ccc(OCc3ccccc3)c(OC)c2)CC1,-14.7,1.09,8.4,.,-5.0,-17.5
CCCCN(C(=O)NC(=O)Nc1nc2ccc(OC)cc2s1)S(C)(=O)=O,10.3,-0.86,9.8,-43.8,7.3,8.3
COc1ccc(-n2c(SCC(=O)N3CCCC3)nc3c([nH]c4ccccc43)c2=O)cc1,11.7,-0.6,-0.4,.,-2.3,-3.7
COC(=O)CSC1=C(C#N)C(c2ccc(C)cc2)C2=C(CCCC2=O)N1 (configuration not stated),9.1,-5.03*,-5.2,.,-16.2,-76.2
Cc1csc(NC(=O)c2ccco2)n1,-19.6,-0.42,9.0,.,13.5,22.1*

# Bioassay records from PubChem.
